A selection: hits, their analogues and other compounds. The true share with any hit is near 5%.
AI-2 QS modul – Vibrio harveyi AI-2 quorum sensing modulators, primary screen, JMH597 strain, luminescence/OD600 ratio; Vibrio harveyi JMH597 AI-2 luminescence/OD600 ratio, 9 h; active compounds read low; strain lacks LuxN and CqsS sensors; 0 = neutral-control median; activity change, % at 7.5 µM; 300,000 compounds, 0.4% hits; in the data active = activity change below about -75%, passing the limit was not always enough;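 note: luminescence divided by OD600 gain over 9 h not by final OD600 alone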
CHT block – inhibitors of human choline transporter CHT | 310,000 compounds, 0.86% hits | CHT-expressing cells, membrane potential dye, choline response; active compounds read low | High affinity choline transporter 1 (Homo sapiens), Q9GZV3 | B-score at 10 µM | AID 488975, 2010;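 active = B-score over 3 SD under the library average, and starting fluorescence ratio not unusually high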;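 note: choline stimulus applied at its EC90 after an EC20 pre-addition; B-score computed on integrated fluorescence ratio after choline addition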
PREPL inh – PREPL enzyme inhibitors, primary screen, biochemical, fluorescence polarization | Prolyl endopeptidase-like (Homo sapiens), Q4J6C6 | recombinant PREPL, fluorescence polarization activity-based probe | inhibition, % at 5.96 µM | 320,000 compounds, 0.68% hits | AID 2751, 2010; in the data active = inhibition above about 43%;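 note: 0% = enzyme with DMSO and 100% = wells lacking enzyme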
ALR inh – inhibitors of human ALR sulfhydryl oxidase, primary screen, biochemical, H2O2 detection, HRP-luminol luminescence, single point; FAD-linked sulfhydryl oxidase ALR (Homo sapiens), P55789; purified ALR, DTT oxidation; inhibition, % (concentration not given with the values); 290,000 compounds, 3.8% hits;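 active = mean replicate inhibition above about 79%, with every replicate also reaching it, limit read from the data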
Target sequence (P55789 whole entry, looked up): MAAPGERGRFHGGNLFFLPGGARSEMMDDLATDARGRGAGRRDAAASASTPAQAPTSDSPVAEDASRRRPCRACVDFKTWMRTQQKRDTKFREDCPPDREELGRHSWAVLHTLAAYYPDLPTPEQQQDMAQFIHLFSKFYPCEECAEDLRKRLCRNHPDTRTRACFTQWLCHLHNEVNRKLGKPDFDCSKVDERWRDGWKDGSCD
CHT PAM – CHT positive allosteric modulators, primary screen, cell-based, membrane potential dye, choline EC20 | High affinity choline transporter 1 (Homo sapiens), Q9GZV3 | CHT-expressing cells; active compounds read high; LV-AA mutant CHT in HEK293 cells | B-score at 10 µM | 310,000 compounds, 0.49% hits | AID 488977, 2010;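 active = initial fluorescence not abnormally high and integrated response B-score, plate-corrected, over 3 SD above library mean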
* marks the source's active call; other numbers are inactive results; i = inactive; ? = inconclusive; · = no result shown.

SMILES	AI-2 QS modul	CHT block	PREPL inh	ALR inh	CHT PAM
COc1ccc(NC(=O)c2cc(S(=O)(=O)N3CCOCC3)cs2)cc1	5	i	9	6	i
OC(CNC1CCCC1)COc1ccc(Cl)cc1 (centres undefined)	10	i	-7	-3	i
CCc1cc(=O)[nH]c(SCc2cccc3ccccc23)n1	27	i	-6	98*	i
O=[N+]([O-])c1cc(Cl)ccc1NCCc1ccccn1	19	i	25	·	i
NNC(=O)CCc1nc2ccc(O)cc2[nH]1	9	i	12	96*	i
Cn1c(N)c(C(=O)Nc2ccc3ccccc3c2)sc1=S	19	i	5	-4	i
CN(C)c1ccc(S(=O)(=O)NCC(=O)N2CCN(c3ccccc3)CC2)cc1[N+](=O)[O-]	11	i	4	13	i
CC(C)(C)c1ccc(/C=N/OCC(=O)NCc2ccc(F)cc2)cc1	13	i	20	8	i
Cc1ccc(NC(=O)CSc2nccn2Cc2ccccc2)cc1C	10	i	-13	98*	i
Cc1ccccc1C(=O)NNC(=S)NC(=O)c1cccs1	33	i	-7	8	i
CCOC(=O)/C(C#N)=C/C=C1/C=CC=CN1C	28	i	-1	95*	i
COc1ccc(NC(=O)CN(C2CCCCC2)S(C)(=O)=O)cc1OC	1	i	-8	-19	i
CCn1c2ccccc2c2cc(/C=N/n3cnnc3)ccc21	18	i	3	·	i
COc1cc(NC(=O)CN2CCN(S(=O)(=O)/C=C/c3ccccc3)CC2)cc(OC)c1OC	·	·	7	-10	·
Cc1ccc(N/C=C(/C#N)c2ccsc2)cc1	?	i	37	98*	i
Cc1ccccc1NS(=O)(=O)c1ccc(-c2ccc(=O)[nH]n2)o1	31	i	1	-3	i
COCc1ccc(C(=O)N2CCCC(CCC(=O)NCc3ccccc3F)C2)o1 (centres undefined)	-1	i	-7	-1	i
COc1ccccc1CSc1nc2c(c(=O)n(C)c(=O)n2C)n1C	9	·	·	·	·
O=C(NCC1CCCO1)C(=O)c1c[nH]c2ccccc12 (centres undefined)	17	i	-5	0	i
CC(=N\Nc1ccc(Cl)cc1)/C(=N/O)C(=O)Nc1ccccc1	-9	i	-9	99*	i
CC(=O)c1ccc(-c2ccc(C(=O)NCC3CCCO3)o2)cc1 (centres undefined)	11	i	1	·	i
O=S(=O)(NC(=S)NC1CCCCC1)c1ccc(Br)cc1	40	i	5	17	i
COc1cc2c(cc1OC)C(c1cc3ccccc3oc1=O)=NC(C)(C)C2	37	i	1	25	i
CC(C)c1ccc(NC2CCCN(C(=O)CCN3CCCCO3)C2)cc1 (centres undefined)	11	i	3	79*	i
O=C(O)CC1S/C(=N/N=C/c2ccc(-c3ccccc3[N+](=O)[O-])o2)NC1=O (centres undefined)	24	i	-2	98*	i
SMILES	AI-2 QS modul	CHT block	PREPL inh	ALR inh	CHT PAM
Cc1cc(C(=O)NCC(=O)OCC(=O)NCC2CCCO2)ccc1[N+](=O)[O-] (centres undefined)	·	·	2	-4	·
C=CCn1c(SCC(=O)Nc2nc(C)cs2)nnc1C(CO)NC(=O)c1ccccc1 (centres undefined)	8	i	3	85*	i
O=C1NC(=S)S/C1=C\c1ccc(SCc2ccccc2)o1	·	i	21	-1	i
N#CC1=C(N)Oc2cc(O)c(Cl)cc2C1c1ccccc1F (centres undefined)	7	i	8	20	i
c1ccc2c(c1)[nH]c1c(NCC3CCCO3)ncnc12 (centres undefined)	15	i	14	82*	i
Cc1cc(C)n2nc(C(=O)N3CCCC(Nc4ccc(C(C)C)cc4)C3)cc2n1 (centres undefined)	11	i	6	97*	i
CC1=CC2=NC(=O)/C(=C/c3coc4ccc(Cl)cc4c3=O)C(=N)N2O1	2	i	5	97*	i
CCCC(=O)N1CCN(c2ccc(NC(=O)c3cccs3)cc2)CC1	12	i	3	15	i
O=C1NN(c2cccc(Br)c2)C(=O)/C1=C\c1ccccc1	43	i	12	89*	i
COc1cc(CNc2ccc(N3CCOCC3)cc2)cc(Br)c1OC	2	i	3	98*	i
CC(CSc1nnnn1-c1ccccc1)Cn1c(N2CCCC2)nc2c1c(=O)[nH]c(=O)n2C (centres undefined)	7	i	46*	14	i
CN(CCCCCCCCCCN(C)C(=O)Oc1cccc([N+](C)(C)C)c1)C(=O)Oc1cccc([N+](C)(C)C)c1	·	i	26	·	i
Cc1ccc(S(=O)(=O)Nc2cccc3ncccc23)cc1	22	i	2	0	i
O=C(CSc1nccn1-c1cccc(Cl)c1)Nc1ccc2c(c1)OCCO2	2	i	3	99*	i
O=C(O)c1ccc(S(=O)(=O)c2ccc3c(c2)C(=O)N(c2ccc(Br)cc2)C3=O)cc1	38	i	-2	-6	i
Cc1ccc(CS/C(Nc2ccccc2C)=C(\C#N)C(=O)NCc2ccco2)c(C)c1	21	i	-3	99*	i
COc1cc(OC)cc(C(=O)NC(=S)NNC(=O)Cc2cccs2)c1	59	i	-2	99*	i
Cc1nn(-c2ccccc2)c(Cl)c1/C=N/Nc1ccc(S(=O)(=O)Nc2ccccc2C(=O)O)cc1[N+](=O)[O-]	52	i	38	3	i
c1ccc2c(c1)nc1n2CCS1	13	i	14	-2	i
COc1ccc(NC2CCCN(C(=O)c3ccccc3N3CCOCC3)C2)cc1OC (centres undefined)	13	i	11	98*	i
NC(=O)c1c(NC(=O)CSc2nnc(Cc3ccccc3)n2Cc2ccco2)sc2c1CCC2	17	i	17	87*	i
O=C(NCC(c1cccnc1)N1CCN(c2ccccc2)CC1)OCc1ccccc1 (centres undefined)	6	i	22	76*	i
Cn1c2ccccc2c2cc(C(=O)NNC(=O)CCl)sc21	4	i	14	35	i
NC(=O)c1ccc(NC(=O)C2CCCO2)cc1 (centres undefined)	10	i	18	-11	i
NC(=O)c1ccsc1NC(=O)c1nc(-c2ccccc2)n(-c2ccccc2)n1	10	i	-8	86*	i
COc1ccccc1CNc1ccc(C(=O)O)cc1	-49	i	14	-5	i
COc1ccccc1N1CCN(C(=O)CCn2c(=O)[nH]c3ccsc3c2=O)CC1	8	i	1	24	i
O=C(C1CC1)N1CCN=C1SCc1ccccc1	20	i	9	-1	i
Cc1cc(C)nc(SCC(=O)Nc2ccc(N3CCOCC3)cc2)n1	20	i	17	98*	i
COc1cc(/C=C2/C(=O)NN(c3ccccc3)C2=O)cc(Br)c1O	21	i	-2	99*	i

High-throughput results as filed in PubChem BioAssay.
